According to the supplement of paper PMC9262897, “Low-cost anti-mycobacterial drug discovery using engineered E. coli” (Nature Communications, 2022):
Counter-ions that a name gives are not always drawn. ± gives the standard deviation of the averaged measurements.

System: E. coli TESEC Mtb Alr
Test: growth (OD600 after 10 h); higher = more growth (less inhibition)
Conditions: arabinose 1000 nM; compound 0.1 mM; raw OD600 reference: median of DMSO wells 0.294, cell-free background 0.041
Protocol: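 TESEC Mtb Alr E. coli, or the Alr+ wild-type control, in 384-well plates with Prestwick library compounds at 0.1 mM and 1% DMSO, across arabinose induction levels of 1E3 to 1E7 nM. Growth is read as OD600 after 10 h at 37 °C in triplicate biological replicates.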

SMILES | growth
CC(C)c1ccc2oc3nc(N)c(C(=O)O)cc3c(=O)c2c1 [Amlexanox] | 0.157 ± 0.015
CCC1=C(C)CN(C(=O)NCCc2ccc(S(=O)(=O)NC(=O)N[C@H]3CC[C@H](C)CC3)cc2)C1=O [Glimepiride] | 0.299 ± 0.011
CCOc1ccc2ccccc2c1C(=O)N[C@@H]1C(=O)N2[C@@H]1SC(C)(C)[C@@H]2C(=O)O [Nafcillin sodium salt monohydrate] | 0.303 ± 0.011
S=c1[nH]cnc2nc[nH]c12 [Mercaptopurine] | 0.0619 ± 0.0038
O=C(O)c1cccnc1 [Niacin] | 0.346 ± 0.021
CC(=O)OCC(=O)[C@@]1(O)CC[C@H]2[C@@H]3CCC4=CC(=O)C=C[C@]4(C)[C@@]3(F)[C@@H](O)C[C@@]21C [Isoflupredone acetate] | 0.266 ± 0.019
CCc1oc2ccccc2c1C(=O)c1cc(Br)c(O)c(Br)c1 [Benzbromarone] | 0.0448 ± 0.0076
NS(=O)(=O)c1cc(Cl)c(Cl)c(S(N)(=O)=O)c1 [Dichlorphenamide] | 0.298 ± 0.012
O=C(O)[C@H]1/C(=C/CO)O[C@@H]2CC(=O)N21 [Clavulanate potassium salt] | 0.0502 ± 0.0035
COc1ccccc1OCCNCC(O)COc1cccc2[nH]c3ccccc3c12 (stereo not drawn) [Carvedilol] | 0.0415 ± 0.00062
CC(=O)N[C@@H](CS)C(=O)O [Acetylcysteine] | 0.298 ± 0.0096
CO[C@@]1(NC(=O)C2SC(=C(C(N)=O)C(=O)O)S2)C(=O)N2C(C(=O)O)=C(CSc3nnnn3C)CS[C@@H]21 (stereo partly drawn) [Cefotetan] | 0.0383 ± 0.0011
CC(=O)O[C@H]1C(=O)[C@@]2(C)[C@H]([C@H](OC(=O)c3ccccc3)[C@]3(O)C[C@H](OC(=O)[C@H](O)[C@@H](NC(=O)c4ccccc4)c4ccccc4)C(C)=C1C3(C)C)[C@]1(OC(C)=O)CO[C@@H]1C[C@@H]2O [Paclitaxel] | 0.285 ± 0.019
Nc1nc(=O)[nH]cc1F [Flucytosine] | 0.309 ± 0.022
CN(C)CCC[C@@]1(c2ccc(F)cc2)OCc2cc(C#N)ccc21 [Escitalopram oxalate] | 0.281 ± 0.014
CCOC(=O)OC(C)OC(=O)[C@@H]1N2C(=O)[C@@H](NC(=O)[C@H](N)c3ccccc3)[C@H]2SC1(C)C (stereo partly drawn) [Bacampicillin hydrochloride] | 0.305 ± 0.011
CN1CCCN=C1/C=C/c1cccs1 [Pyrantel tartrate] | 0.278 ± 0.0075
CN1CCOC(c2ccccc2)c2ccccc2C1 (stereo not drawn) [Nefopam hydrochloride] | 0.294 ± 0.0068
c1ccc2c(CC3=NCCN3)cccc2c1 [Naphazoline hydrochloride] | 0.26 ± 0.032
COc1cc(C)nc(-n2nc(C)cc2OC)n1 [Epirizole] | 0.263 ± 0.012

SMILES | growth
CCc1cccc2c3c([nH]c12)C(CC)(CC(=O)O)OCC3 (stereo not drawn) [Etodolac] | 0.272 ± 0.0061
C[C@]12CC[C@@H]3c4ccc(O)cc4CC[C@H]3[C@@H]1C[C@@H](O)[C@@H]2O [Estriol] | 0.218 ± 0.018
N#Cc1ccc(C(c2ccc(C#N)cc2)n2cncn2)cc1 [Letrozole] | 0.308 ± 0.006
Cc1cc(C2CCCCC2)n(O)c(=O)c1 [Ciclopirox ethanolamine] | 0.04303 ± 5.8e-05
CC(=O)/N=c1/sc(S(N)(=O)=O)nn1C [Methazolamide] | 0.301 ± 0.019
CC(C)NC[C@H](O)COc1ccc(CC(N)=O)cc1 [(S)-(-)-Atenolol] | 0.288 ± 0.016
COc1cc(OC)c(C(=O)CCCN2CCCC2)c(OC)c1 [Buflomedil hydrochloride] | 0.296 ± 0.0094
CCN1CCC[C@H]1CNC(=O)c1c(OC)ccc(Br)c1OC [Remoxipride Hydrochloride] | 0.304 ± 0.016
CN(C)c1nc(N(C)C)nc(N(C)C)n1 [Altretamine] | 0.315 ± 0.018
Nc1ccn([C@@H]2O[C@H](CO)[C@@H](O)[C@@H]2O)c(=O)n1 [Cytarabine] | 0.307 ± 0.0036
CC(N)C12CC3CC(CC(C3)C1)C2 (stereo not drawn) [Rimantadine Hydrochloride] | 0.293 ± 0.0047
Cn1c(=O)c2nc[nH]c2n(C)c1=O [Theophylline monohydrate] | 0.328 ± 0.018
O=C(O)c1ccccc1OP(=O)(O)O [Fosfosal] | 0.292 ± 0.017
COC(=O)Nc1nc2cc(C(=O)c3ccccc3)ccc2[nH]1 [Mebendazole] | 0.245 ± 0.021
O=c1[nH]cc(F)c(=O)[nH]1 [5-fluorouracil] | 0.155 ± 0.012
CCc1nn(CCCN2CCN(c3cccc(Cl)c3)CC2)c(=O)n1CCOc1ccccc1 [Nefazodone HCl] | 0.0444 ± 0.0031
COc1cc(NC(C)CCCN)c2ncccc2c1 (stereo not drawn) [Primaquine diphosphate] | 0.0463 ± 0.00081
CNS(=O)(=O)Cc1ccc2[nH]cc(CCN(C)C)c2c1 [Sumatriptan succinate] | 0.298 ± 0.019
Cc1ccc(N(CC2=NCCN2)c2cccc(O)c2)cc1 [Phentolamine hydrochloride] | 0.287 ± 0.0088

Same assay, conditions: arabinose 10000 nM; compound 0.1 mM; raw OD600 reference: median of DMSO wells 0.264, cell-free background 0.041

SMILES | growth
CC(C)c1ccc2oc3nc(N)c(C(=O)O)cc3c(=O)c2c1 [Amlexanox] | 0.307 ± 0.0078
CCC1=C(C)CN(C(=O)NCCc2ccc(S(=O)(=O)NC(=O)N[C@H]3CC[C@H](C)CC3)cc2)C1=O [Glimepiride] | 0.239 ± 0.0027
CCOc1ccc2ccccc2c1C(=O)N[C@@H]1C(=O)N2[C@@H]1SC(C)(C)[C@@H]2C(=O)O [Nafcillin sodium salt monohydrate] | 0.257 ± 0.014
S=c1[nH]cnc2nc[nH]c12 [Mercaptopurine] | 0.0528 ± 0.0011
O=C(O)c1cccnc1 [Niacin] | 0.304 ± 0.0045
CC(=O)OCC(=O)[C@@]1(O)CC[C@H]2[C@@H]3CCC4=CC(=O)C=C[C@]4(C)[C@@]3(F)[C@@H](O)C[C@@]21C [Isoflupredone acetate] | 0.22 ± 0.0097
CCc1oc2ccccc2c1C(=O)c1cc(Br)c(O)c(Br)c1 [Benzbromarone] | 0.0403 ± 0.00069
NS(=O)(=O)c1cc(Cl)c(Cl)c(S(N)(=O)=O)c1 [Dichlorphenamide] | 0.2704 ± 0.0016
O=C(O)[C@H]1/C(=C/CO)O[C@@H]2CC(=O)N21 [Clavulanate potassium salt] | 0.0477 ± 0.0036
COc1ccccc1OCCNCC(O)COc1cccc2[nH]c3ccccc3c12 (stereo not drawn) [Carvedilol] | 0.046 ± 0.0023
CC(=O)N[C@@H](CS)C(=O)O [Acetylcysteine] | 0.2731 ± 0.0017
CO[C@@]1(NC(=O)C2SC(=C(C(N)=O)C(=O)O)S2)C(=O)N2C(C(=O)O)=C(CSc3nnnn3C)CS[C@@H]21 (stereo partly drawn) [Cefotetan] | 0.04147 ± 0.00015
CC(=O)O[C@H]1C(=O)[C@@]2(C)[C@H]([C@H](OC(=O)c3ccccc3)[C@]3(O)C[C@H](OC(=O)[C@H](O)[C@@H](NC(=O)c4ccccc4)c4ccccc4)C(C)=C1C3(C)C)[C@]1(OC(C)=O)CO[C@@H]1C[C@@H]2O [Paclitaxel] | 0.255 ± 0.024
Nc1nc(=O)[nH]cc1F [Flucytosine] | 0.243 ± 0.0058
CN(C)CCC[C@@]1(c2ccc(F)cc2)OCc2cc(C#N)ccc21 [Escitalopram oxalate] | 0.251 ± 0.015
CCOC(=O)OC(C)OC(=O)[C@@H]1N2C(=O)[C@@H](NC(=O)[C@H](N)c3ccccc3)[C@H]2SC1(C)C (stereo partly drawn) [Bacampicillin hydrochloride] | 0.269 ± 0.0047
CN1CCCN=C1/C=C/c1cccs1 [Pyrantel tartrate] | 0.268 ± 0.0081
CN1CCOC(c2ccccc2)c2ccccc2C1 (stereo not drawn) [Nefopam hydrochloride] | 0.263 ± 0.003
c1ccc2c(CC3=NCCN3)cccc2c1 [Naphazoline hydrochloride] | 0.268 ± 0.0057
COc1cc(C)nc(-n2nc(C)cc2OC)n1 [Epirizole] | 0.249 ± 0.0083

SMILES | growth
CCc1cccc2c3c([nH]c12)C(CC)(CC(=O)O)OCC3 (stereo not drawn) [Etodolac] | 0.264 ± 0.01
C[C@]12CC[C@@H]3c4ccc(O)cc4CC[C@H]3[C@@H]1C[C@@H](O)[C@@H]2O [Estriol] | 0.277 ± 0.015
N#Cc1ccc(C(c2ccc(C#N)cc2)n2cncn2)cc1 [Letrozole] | 0.253 ± 0.0064
Cc1cc(C2CCCCC2)n(O)c(=O)c1 [Ciclopirox ethanolamine] | 0.03957 ± 0.00035
CC(=O)/N=c1/sc(S(N)(=O)=O)nn1C [Methazolamide] | 0.266 ± 0.0036
CC(C)NC[C@H](O)COc1ccc(CC(N)=O)cc1 [(S)-(-)-Atenolol] | 0.2708 ± 0.0025
COc1cc(OC)c(C(=O)CCCN2CCCC2)c(OC)c1 [Buflomedil hydrochloride] | 0.269 ± 0.0091
CCN1CCC[C@H]1CNC(=O)c1c(OC)ccc(Br)c1OC [Remoxipride Hydrochloride] | 0.259 ± 0.004
CN(C)c1nc(N(C)C)nc(N(C)C)n1 [Altretamine] | 0.254 ± 0.0079
Nc1ccn([C@@H]2O[C@H](CO)[C@@H](O)[C@@H]2O)c(=O)n1 [Cytarabine] | 0.247 ± 0.0079
CC(N)C12CC3CC(CC(C3)C1)C2 (stereo not drawn) [Rimantadine Hydrochloride] | 0.2629 ± 0.0005
Cn1c(=O)c2nc[nH]c2n(C)c1=O [Theophylline monohydrate] | 0.283 ± 0.013
O=C(O)c1ccccc1OP(=O)(O)O [Fosfosal] | 0.266 ± 0.0057
COC(=O)Nc1nc2cc(C(=O)c3ccccc3)ccc2[nH]1 [Mebendazole] | 0.269 ± 0.0042
O=c1[nH]cc(F)c(=O)[nH]1 [5-fluorouracil] | 0.148 ± 0.0051
CCc1nn(CCCN2CCN(c3cccc(Cl)c3)CC2)c(=O)n1CCOc1ccccc1 [Nefazodone HCl] | 0.04017 ± 0.00012
COc1cc(NC(C)CCCN)c2ncccc2c1 (stereo not drawn) [Primaquine diphosphate] | 0.04143 ± 0.00031
CNS(=O)(=O)Cc1ccc2[nH]cc(CCN(C)C)c2c1 [Sumatriptan succinate] | 0.258 ± 0.0057
Cc1ccc(N(CC2=NCCN2)c2cccc(O)c2)cc1 [Phentolamine hydrochloride] | 0.27 ± 0.0075
